# Among all 5,500 compounds or so, about 2,000 (36%) were called active. Another 18% or so got no clear call; they are omitted. Some of the results follow. A number with no mark means an inactive call. Rule as the data show it: active = normalized growth mostly below about 0.91 (no sharp cut-off); inconclusive = no clear call, values can overlap the other calls; inactive = mostly above about 0.92.
# Experiment: chemical genetic growth profiling, strain panel (AID 1159580);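 also: tested at 20 µM; growth read once vehicle control cultures reached saturation at 30 °C; 1 = growth at the plate median or of vehicle wells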
# Conditions: growth OD
smiles,measurement,setting,value
O=C1C=C(O)c2ccccc2C1=O,normalized growth,"S. cerevisiae deletion strains, locus YJR043C, strain POL32, stronger effect = lower value",1.01
same,normalized growth,"S. cerevisiae deletion strains, locus YJR066W, strain TOR1, stronger effect = lower value",0.825 (active)
same,normalized growth,"S. cerevisiae deletion strains, locus YKL009W, strain mrt4, stronger effect = lower value",1.04
same,normalized growth,"S. cerevisiae deletion strains, locus YKL068W, stronger effect = lower value",0.942
same,normalized growth,"S. cerevisiae deletion strains, locus YKL085W, strain MDH1 (second series), stronger effect = lower value",0.947
same,normalized growth,"S. cerevisiae deletion strains, locus YKL085W, strain MDH1, stronger effect = lower value",0.947
same,normalized growth,"S. cerevisiae deletion strains, locus YKL160W, strain elf1, stronger effect = lower value",0.912
same,normalized growth,"S. cerevisiae deletion strains, locus YKR001C, strain vps1, stronger effect = lower value",0.9
same,normalized growth,"S. cerevisiae deletion strains, locus YKR026C, strain gcn3, stronger effect = lower value",0.919 (active)
same,normalized growth,"S. cerevisiae deletion strains, locus YKR091W, strain srl3, stronger effect = lower value",0.961
same,normalized growth,"S. cerevisiae deletion strains, locus YLL001W, strain dnm1, stronger effect = lower value",0.937
same,normalized growth,"S. cerevisiae deletion strains, locus YLL026W, stronger effect = lower value",0.952
same,normalized growth,"S. cerevisiae deletion strains, locus YLL041C, strain sdh2, stronger effect = lower value",0.939
same,normalized growth,"S. cerevisiae deletion strains, locus YLR027C, strain aat2, stronger effect = lower value",0.935
same,normalized growth,"S. cerevisiae deletion strains, locus YLR039C, strain RIC1, stronger effect = lower value",0.71
same,normalized growth,"S. cerevisiae deletion strains, locus YLR058C, strain SHM2, stronger effect = lower value",0.949
same,normalized growth,"S. cerevisiae deletion strains, locus YLR102C, strain apc9, stronger effect = lower value",0.982
same,normalized growth,"S. cerevisiae deletion strains, locus YLR113W, strain HOG1, stronger effect = lower value",0.867
same,normalized growth,"S. cerevisiae deletion strains, locus YLR221C, strain rsa3, stronger effect = lower value",0.925
same,normalized growth,"S. cerevisiae deletion strains, locus YLR258W, strain gsy2, stronger effect = lower value",0.944
same,normalized growth,"S. cerevisiae deletion strains, locus YLR262C, strain YPT6 (second series), stronger effect = lower value",0.738 (active)
same,normalized growth,"S. cerevisiae deletion strains, locus YLR262C, strain YPT6, stronger effect = lower value",0.82
same,normalized growth,"S. cerevisiae deletion strains, locus YLR268W, strain sec22, stronger effect = lower value",0.923
same,normalized growth,"S. cerevisiae deletion strains, locus YLR320W, strain mms22, stronger effect = lower value",0.949
same,normalized growth,"S. cerevisiae deletion strains, locus YLR330W, strain CHS5, stronger effect = lower value",0.959
same,normalized growth,"S. cerevisiae deletion strains, locus YLR342W, strain FKS1 (second series), stronger effect = lower value",1.04
same,normalized growth,"S. cerevisiae deletion strains, locus YLR342W, strain FKS1, stronger effect = lower value",0.948
same,normalized growth,"S. cerevisiae deletion strains, locus YLR357W, strain rsc2, stronger effect = lower value",0.932
same,normalized growth,"S. cerevisiae deletion strains, locus YLR370C, strain arc18, stronger effect = lower value",0.941
same,normalized growth,"S. cerevisiae deletion strains, locus YLR371W, strain rom2, stronger effect = lower value",0.966
same,normalized growth,"S. cerevisiae deletion strains, locus YLR384C, strain iki3, stronger effect = lower value",0.971
same,normalized growth,"S. cerevisiae deletion strains, locus YLR418C, strain cdc73, stronger effect = lower value",0.894
same,normalized growth,"S. cerevisiae deletion strains, locus YML016C, strain PPZ1, stronger effect = lower value",0.956
same,normalized growth,"S. cerevisiae deletion strains, locus YML032C, strain rad52, stronger effect = lower value",0.907
same,normalized growth,"S. cerevisiae deletion strains, locus YML120C, strain ndi1, stronger effect = lower value",0.93
same,normalized growth,"S. cerevisiae deletion strains, locus YML124C, strain tub3, stronger effect = lower value",0.964
same,normalized growth,"S. cerevisiae deletion strains, locus YMR058W, strain fet3, stronger effect = lower value",0.872 (active)
same,normalized growth,"S. cerevisiae deletion strains, locus YMR078C, strain ctf18, stronger effect = lower value",0.989
same,normalized growth,"S. cerevisiae deletion strains, locus YMR125W, strain sto1, stronger effect = lower value",0.954
same,normalized growth,"S. cerevisiae deletion strains, locus YMR129W, stronger effect = lower value",0.937
same,normalized growth,"S. cerevisiae deletion strains, locus YMR205C, strain PFK2, stronger effect = lower value",0.994
same,normalized growth,"S. cerevisiae deletion strains, locus YMR223W, strain ubp8, stronger effect = lower value",0.944
same,normalized growth,"S. cerevisiae deletion strains, locus YMR231W, strain pep5, stronger effect = lower value",0.919 (active)
same,normalized growth,"S. cerevisiae deletion strains, locus YMR307W, strain GAS1, stronger effect = lower value",0.863
same,normalized growth,"S. cerevisiae deletion strains, locus YNL067W, strain RPL9B, stronger effect = lower value",0.966
same,normalized growth,"S. cerevisiae deletion strains, locus YNL071W, strain lat1, stronger effect = lower value",0.945
same,normalized growth,"S. cerevisiae deletion strains, locus YNL128W, strain TEP1, stronger effect = lower value",0.974
same,normalized growth,"S. cerevisiae deletion strains, locus YNL183C, strain NPR1, stronger effect = lower value",0.884
same,normalized growth,"S. cerevisiae deletion strains, locus YNL209W, strain ssb2, stronger effect = lower value",0.941
same,normalized growth,"S. cerevisiae deletion strains, locus YNL233W, strain BNI4, stronger effect = lower value",0.978
same,normalized growth,"S. cerevisiae deletion strains, locus YNL248C, strain rpa49, stronger effect = lower value",0.951
same,normalized growth,"S. cerevisiae deletion strains, locus YNL250W, strain rad50, stronger effect = lower value",0.953
same,normalized growth,"S. cerevisiae deletion strains, locus YNL271C, strain bni1, stronger effect = lower value",0.941
same,normalized growth,"S. cerevisiae deletion strains, locus YNL298W, strain CLA4, stronger effect = lower value",0.968
same,normalized growth,"S. cerevisiae deletion strains, locus YNL307C, strain MCK1, stronger effect = lower value",0.968
same,normalized growth,"S. cerevisiae deletion strains, locus YNL322C, strain KRE1 (second series), stronger effect = lower value",0.944
same,normalized growth,"S. cerevisiae deletion strains, locus YNL322C, strain KRE1, stronger effect = lower value",0.971
same,normalized growth,"S. cerevisiae deletion strains, locus YNR049C, strain mso1, stronger effect = lower value",0.958
same,normalized growth,"S. cerevisiae deletion strains, locus YNR052C, strain pop2, stronger effect = lower value",0.941
same,normalized growth,"S. cerevisiae deletion strains, locus YOL006C, strain TOP1, stronger effect = lower value",0.865
same,normalized growth,"S. cerevisiae deletion strains, locus YOL012C, strain htz1",0.668
same,normalized growth,"S. cerevisiae deletion strains, locus YOL147C, strain pex11, stronger effect = lower value",0.955
same,normalized growth,"S. cerevisiae deletion strains, locus YOR001W, strain rrp6, stronger effect = lower value",0.931
same,normalized growth,"S. cerevisiae deletion strains, locus YOR061W, strain CKA2, stronger effect = lower value",0.979
same,normalized growth,"S. cerevisiae deletion strains, locus YOR069W, strain VPS5, stronger effect = lower value",0.971
same,normalized growth,"S. cerevisiae deletion strains, locus YOR070C, strain gyp1, stronger effect = lower value",0.956
same,normalized growth,"S. cerevisiae deletion strains, locus YOR080W, strain dia2, stronger effect = lower value",0.951
same,normalized growth,"S. cerevisiae deletion strains, locus YOR083W, strain WHI5, stronger effect = lower value",0.904
same,normalized growth,"S. cerevisiae deletion strains, locus YOR106W, strain vam3, stronger effect = lower value",0.863 (active)
same,normalized growth,"S. cerevisiae deletion strains, locus YOR136W, strain idh2, stronger effect = lower value",0.952
same,normalized growth,"S. cerevisiae deletion strains, locus YOR144C, strain elg1, stronger effect = lower value",0.966
same,normalized growth,"S. cerevisiae deletion strains, locus YOR184W, strain ser1, stronger effect = lower value",0.918
same,normalized growth,"S. cerevisiae deletion strains, locus YOR231W, strain MKK1, stronger effect = lower value",0.797 (active)
same,normalized growth,"S. cerevisiae deletion strains, locus YOR265W, strain rbl2, stronger effect = lower value",0.944
same,normalized growth,"S. cerevisiae deletion strains, locus YOR270C, strain vph1, stronger effect = lower value",0.846
same,normalized growth,"S. cerevisiae deletion strains, locus YOR290C, strain snf2, stronger effect = lower value",0.902
same,normalized growth,"S. cerevisiae deletion strains, locus YOR316C, strain cot1, stronger effect = lower value",0.98
same,normalized growth,"S. cerevisiae deletion strains, locus YPL051W, strain arl3, stronger effect = lower value",0.873 (active)
same,normalized growth,"S. cerevisiae deletion strains, locus YPL078C, strain atp4, stronger effect = lower value",0.897
same,normalized growth,"S. cerevisiae deletion strains, locus YPL106C, strain sse1, stronger effect = lower value",0.866
same,normalized growth,"S. cerevisiae deletion strains, locus YPL240C, strain hsp82, stronger effect = lower value",0.918 (active)
same,normalized growth,"S. cerevisiae deletion strains, locus YPL241C, strain CIN2, stronger effect = lower value",0.967
same,normalized growth,"S. cerevisiae deletion strains, locus YPL256C, strain CLN2, stronger effect = lower value",0.818 (active)
same,normalized growth,"S. cerevisiae deletion strains, locus YPR119W, strain clb2, stronger effect = lower value",0.966
same,normalized growth,"S. cerevisiae deletion strains, locus YPR141C, strain kar3, stronger effect = lower value",0.948
same,normalized growth,"S. cerevisiae deletion strains, locus YPR163C, strain tif3, stronger effect = lower value",0.995
same,normalized growth,"S. cerevisiae deletion strains, locus YPR167C, strain met16, stronger effect = lower value",0.956
same,normalized growth,"S. cerevisiae deletion strains, strain wtn01, stronger effect = lower value",0.967
same,normalized growth,"S. cerevisiae strains, strain wild type, stronger effect = lower value",0.978

# Source: PubChem BioAssay AID1159580 (chemical genetic matrix, 2015)
